This is an account of results in PubChem BioAssay (NCI).

About 83,000 compounds went through this panel and 20% of them were active in at least one assay; those are over-represented in the sample as a whole.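 A percent growth of 40 corresponds to 60% growth inhibition; 0 means no net growth; -100 means all cells died. Active threshold: below 10.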 A number with no mark means an inactive call. Active and inactive are the calls of the source.

What all share (assay): NCI-60 one-dose screen, 48 h (100 = growth as untreated, 0 = no growth, -100 = all killed)
Holding throughout (details): 10 µM unless noted

Assay [1] relates to DU-145 prostate.
Assay [2] relates to K-562 leukemia.
Assay [3] concerns MALME-3M melanoma.
Assay [4] relates to MDA-MB-231 breast.
The subject of assay [5] is RXF 393 renal.
Assay [6] has as its system SF-268 CNS.
For assay [7], the system named is SF-295 CNS.
Assay [8] relates to SF-539 CNS.
Assay [9] deals with UACC-257 melanoma.
For assay [10], the system named is M14 melanoma.
The test system of assay [11] is HCT-15 colon.
Assay [12] relates to HT29 colon.
The test system of assay [13] is SNB-75 CNS.
Assay [14] has as its system SNB-19 CNS.
In assay [15] the test system is U251 CNS.
Assay [16] has as its system PC-3 prostate.
Assay [17] concerns SK-MEL-5 melanoma.
Assay [18] concerns UACC-62 melanoma.
Assay [19] concerns LOX IMVI melanoma.
Assay [20] deals with SK-MEL-28 melanoma.

In the case of `COc1ccc(C2=Nc3c(N)nc(N)nc3NC(c3cccc(Nc4ccnc5cc(C(F)(F)F)ccc45)c3)C2)cc1` (stereo not given), the growth is 75.5% in assay [1]; 13.2% in assay [2]; 78.3% in assay [3]; 70.8% in [4]; 54% in assay [5]; 69.7% in assay [6]. The growth in assay [7] was 78.9%; in assay [8], 87.1%; in assay [9], 87.8%; in assay [10], 67.2%; in [11], 36.6%; in assay [12] it was 30.4%. The growth in assay [13] is 65.6%; in [14], 73.1%; in [15] it was 60.4%; in assay [16], 48.4%; in [17], 61.4%; in assay [18], 88.9%. Further, the results for the growth in assay [19] and in assay [20] were 65.3% and 91.5%, respectively.
For `CN(C)c1ccc(-c2c(C#N)c(N)nn2C(=O)c2ccc(NC(=O)c3ccccn3)cc2)cc1`, the growth is 102% in [1]; 66.9% in [2]; 110% in assay [3]; 108% in assay [4]; 117% in assay [5]; 94.1% in [6]. Further, the growth in [7] is 99%; in assay [8], 92%; in assay [9], 112%; in assay [10] it was 84.1%; in assay [11], 85.2%; in assay [12], 113%. Further, the growth in assay [13] was 102%; in assay [14] it was 99.4%; in [15], 99.3%; in assay [16], 77.4%; in [17], 101%; in assay [18] it was 73.2%. Moreover, the growth in assay [19] was 65.3%; in assay [20] it was 108%.
As to `CN(C)CC(C)(C)C(=O)/C=C/c1ccccc1`, the growth in assay [1] was -46.5% [25 µM] (active); in assay [2], 1.32% [25 µM] (active); in assay [3] it was -69.5% [25 µM] (active); in assay [4], -10.9% [25 µM] (active); in [5] it was -77.2% [25 µM] (active); in assay [6], 1.85% [25 µM] (active). Besides, the growth is 7.02% [25 µM] (active) in assay [7]; -77.2% [25 µM] (active) in [8]; -43.5% [25 µM] (active) in [9]; -50.4% [25 µM] (active) in [10]; -47.6% [25 µM] (active) in assay [11]; -16.7% [25 µM] (active) in assay [12]. The growth in [13] is -13.7% [25 µM] (active); in assay [14], -1% [25 µM] (active); in assay [15] it was -41.5% [25 µM] (active); in [16], -34.4% [25 µM] (active); in assay [17], -86.8% [25 µM] (active); in assay [18], -73.6% [25 µM] (active). Besides, the results for the growth in [19] and in assay [20] were -84.8% [25 µM] (active) and -61.6% [25 µM] (active), respectively.
As for `CCOC(=O)c1csc(NC(=O)COc2ccc(/C=C3\Oc4ccccc4C3=O)cc2)n1`, the growth was 114% in assay [1]; 62.7% in assay [2]; 109% in assay [3]; 81.7% in [4]; 79.6% in assay [5]; 88.3% in [6]. In addition, the growth was 102% in assay [7]; 95.5% in assay [8]; 87.9% in assay [9]; 94.6% in assay [10]; 113% in assay [11]; 106% in [12]. For the same molecule, the growth in assay [13] was 81.3%; in [14] it was 87.9%; in [15] it was 91.1%; in assay [16], 96.2%; in assay [17], 98.7%; in assay [18], 79.6%. The growth was 78.3% in assay [19] and 112% in assay [20].
Consider `N#Cc1c(-c2ccccc2)cc(-c2ccccc2)n(CCCC(=O)Nc2ccccc2N)c1=O`, for which the growth in assay [1] was 87.4%; in [2] it was 20.2%; in [3], 47.4%; in assay [4] it was 69.9%; in assay [5] it was 55.8%; in assay [6], 59.5%. Besides, the growth in assay [7] was 35.1%; in assay [8], 52.5%; in [9], 78.2%; in assay [10], 39.8%; in [11], 28.1%; in [12], 49.5%. For the same molecule, the growth in assay [13] was -9.01% (active); in assay [14], 62.2%; in [15], 56.7%; in assay [16], 67.4%; in assay [17], 48.4%; in assay [18] it was 34.2%. Also, the growth in assay [19] is 48%; in assay [20] it was 65.9%.
For `COc1cc2nc3cc([N+](=O)[O-])ccc3c(NCCNCC(C)O)c2cc1OC` (stereo not given), the growth in assay [1] was -7.42% (active); in assay [2], 0.179% (active); in assay [3], -74.1% (active); in [4] it was -39.5% (active); in assay [5], -56% (active); in assay [6], -15.4% (active). Moreover, the growth in assay [7] is 17.1%; in assay [8], -21.6% (active); in assay [9] it was -56% (active); in [10], -66.1% (active); in assay [11] it was 23.4%; in assay [12], 2.64% (active). Also, the growth in assay [13] was -59.9% (active); in assay [14] it was -10.4% (active); in [15], -25.3% (active); in assay [16], -38.6% (active); in assay [17], -82.4% (active); in assay [18], -56.8% (active). In addition, the growth in [19] is -35.7% (active); in assay [20], -20% (active).
Regarding `[O-]/[N+](=C\c1ccc(-n2cc(Cc3ccccc3Cc3cn(-c4ccc(/C=[N+](/[O-])c5ccccc5)cc4)nn3)nn2)cc1)c1ccccc1`, the growth in [1] was 106%; in [2], 86.6%; in [3] it was 102%; in assay [4], 103%; in assay [5], 116%; in assay [6] it was 92.8%. In addition, the growth in assay [7] was 99.5%; in assay [8], 92.2%; in assay [9], 108%; in assay [10] it was 101%; in [11], 98.8%; in assay [12], 101%. The growth is 91.9% in [13]; 96.7% in assay [14]; 107% in assay [15]; 103% in [16]; 105% in assay [17]; 94.7% in assay [18]. The growth is 87.9% in [19] and 110% in [20].
